# Experimental data from PubChem BioAssay (EPA / NIEHS).
# Records with an inconclusive call do not appear. Active and inactive are the calls of the source. The calls were made as follows, unless noted: active = hit-call score of the fitted dose curve at least 0.9, where 1 is the maximum; inconclusive = response in the unintended direction; inactive = score below 0.9.
# What was measured:
# [1] = Tanguay_ZF_120hpf_PIG_legacy: (Legacy) Oregon State University Tanguay Lab 120 Hour Post-fertilization zebrafish Assay for Pigmentation Malformation (AID 2283650)
# Method in brief: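 Brightfield scoring of pigmentation malformation at 120 hpf, recorded as binary present/absent per larva. Exposure: dechorionated 5D wild-type embryos, one per well, static from 6 hpf at 28C, final DMSO 0.64% (vol/vol). Dead embryos not scored.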
# [2] = Tanguay_ZF_120hpf_CIRC_legacy: (Legacy) Oregon State University Tanguay Lab 120 Hour Post-fertilization zebrafish Assay for Circulatory Malformation (AID 2283651)
# Method in brief: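 Binary circulatory malformation call at 120 hpf by brightfield imaging of zebrafish larvae; chorion removed at 4 hpf, static exposure from 6 hpf in sealed dark plates at 28C, final DMSO 0.64%; non-mortality endpoints skipped if embryo died.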
# [3] = Tanguay_ZF_120hpf_SWIM_legacy: (Legacy) Oregon State University Tanguay Lab 120 Hour Post-fertilization zebrafish Assay for Swim Bladder Malformation (AID 2283654);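 also: swim bladder malformation in each larva scored yes or no under brightfield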
# Method in brief: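 Tropical 5D embryos dechorionated at 4 hpf; 1 embryo/well from 6 hpf; static, sealed, dark exposure at 28C until 120 hpf; final DMSO 0.64%; 5uM trimethyltin chloride positive control; swim bladder defect recorded yes/no; dead embryos not scored.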
# [4] = Tanguay_ZF_120hpf_TRUN_legacy: (Legacy) Oregon State University Tanguay Lab 120 Hour Post-fertilization zebrafish Assay for Truncated Body (AID 2283655)
# Method in brief: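 Whole-embryo zebrafish screen: dechorionated 5D embryos, static exposure 6–120 hpf, 28C, sealed foil-covered plates, 0.64% DMSO. Binary truncation call; gain of signal versus DMSO baseline.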
# [5] = Tanguay_ZF_120hpf_NC_legacy: (Legacy) Oregon State University Tanguay Lab 120 Hour Post-fertilization zebrafish Assay for Notochord and Tail Malformation (AID 2283656)
# Method in brief: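 Binary scoring of notochord distortion by brightfield microscopy; embryos dying were not scored. Wild-type Tropical 5D embryos, chorion removed, exposed singly and statically from 6 to 120 hpf, 28C, sealed, 0.64% DMSO.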
# [6] = test system: Thyroperoxidase (TPO), gene 54314; assay: CCTE_Simmons_AUR_rTPO: CCTE's Amplex UltraRed Assay for Thyroperoxidase (TPO) Inhibition, Simmons Lab (AID 2283662);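 as to AC50: potency for loss of signal meaning inhibition of peroxidase activity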
# Method in brief: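 Rat thyroid microsomes (5 ug protein) with 25 uM Amplex UltraRed and 300 uM H2O2 in 200 mM phosphate buffer, 30 min at 37C in dark; fluorescence 544/590 nm. Eight concentrations, 5 nM–87.5 uM final, 0.5% DMSO, triplicate biological replicates.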
# [7] = read-out: solute carrier (SLC22A6), SLC22A6 (gene 9356); assay: LTEA_HepaRG_SLC22A6: Life Technologies and Expression Analysis (LTEA) Assay for solute carrier (SLC22A6) using HepaRG (AID 2283653; active = hit-call score of the fitted dose curve at least 0.9, where 1 is the maximum; inactive = score below 0.9); settings: mRNA level, 48 h; actives raise or lower the signal
# Method in brief: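 HepaRG, human liver line; 48 h chemical exposure; 8-pt half-log series from 100 uM in 0.5% DMSO, duplicate wells. Readout: TaqMan qRT-PCR of SLC22A6 mRNA, housekeeping-normalised; bidirectional curve fit vs DMSO baseline.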
# [8] = read-out: solute carrier (SLC10A1), SLC10A1 (gene 6554); assay: LTEA_HepaRG_SLC10A1: Life Technologies and Expression Analysis (LTEA) Assay for solute carrier (SLC10A1) using HepaRG (AID 2283657; active = hit-call score of the fitted dose curve at least 0.9, where 1 is the maximum; inactive = score below 0.9); settings: mRNA level, 48 h; actives raise or lower the signal
# Method in brief: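 HepaRG, 48 h exposure, 8-pt half-log curve from 100 uM in 0.5% DMSO, duplicates. Read-out: TaqMan qRT-PCR of SLC10A1 mRNA, normalized to three housekeeping genes. Gain/loss fit vs DMSO baseline.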
# [9] = read-out: matrix metalloproteinase-1 (MMP1), MMP1 (gene 4312); assay: LTEA_HepaRG_MMP1: Life Technologies and Expression Analysis (LTEA) Assay for matrix metalloproteinase-1 (MMP1) using HepaRG (AID 2283658; active = hit-call score of the fitted dose curve at least 0.9, where 1 is the maximum; inactive = score below 0.9); settings: mRNA level, 48 h; actives raise or lower the signal
# Method in brief: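 MMP1 transcript read by TaqMan qRT-PCR (Fluidigm array) after 48 h chemical exposure of HepaRG cells in serum-free induction medium. Eight-point half-log series, top 100 uM, 0.5% DMSO vehicle. Bidirectional curve fit against DMSO baseline.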
smiles,measurement,setting,value
Nc1ccn([C@@H]2O[C@H](CO)[C@@H](O)[C@@H]2O)c(=O)n1,outcome,[1],inactive
same,outcome,[2],inactive
same,outcome,[3],inactive
same,outcome,[4],inactive
same,outcome,[5],inactive
NC(=O)NN=Cc1ccc([N+](=O)[O-])o1,outcome,[1],inactive
same,outcome,[2],inactive
same,outcome,[3],inactive
same,outcome,[4],inactive
same,outcome,[5],inactive
OCc1ccccc1,outcome,[1],inactive
same,outcome,[2],inactive
same,outcome,[3],inactive
same,outcome,[4],inactive
same,outcome,[5],inactive
NC(=O)N(O)[C@@H]1COc2cc(OCc3ccccc3)ccc21,outcome,[3],inactive
same,outcome,[4],inactive
same,AC50,[6],1.29 µM (active)
COc1cc(C(C)C)c2c(c1)S(=O)(=O)N(COc1cc(=O)n3cccc(OCCN4CCCCC4)c3n1)C2=O,outcome,[2],inactive
same,outcome,[3],inactive
same,outcome,[4],inactive
same,outcome,[5],inactive
O=C(O)c1cccc(C[C@@H]2COc3ccc(OCc4nc5cc(F)ccc5s4)cc3[C@@H]2O)c1,outcome,[2],inactive
same,outcome,[3],inactive
same,outcome,[4],inactive
C[C@]12C=CC(=O)C=C1CC[C@H]1[C@@H]3C[C@@H](O)[C@](O)(C(=O)CO)[C@@]3(C)C[C@H](O)[C@@]12F,outcome,[1],inactive
same,outcome,[3],inactive
same,outcome,[4],inactive
same,outcome,[5],inactive
NNC(=O)c1ccncc1,outcome,[1],inactive
same,outcome,[3],inactive
same,outcome,[4],inactive
same,outcome,[5],inactive
same,AC50,[6],1.92 µM (active)
OC[C@H]1O[C@@](CO)(O[C@H]2O[C@H](CO)[C@@H](O)[C@H](O)[C@H]2O)[C@@H](O)[C@@H]1O,outcome,[1],inactive
same,outcome,[3],inactive
same,outcome,[4],inactive
same,outcome,[5],inactive
NC(N)=O,outcome,[1],inactive
same,outcome,[3],inactive
same,outcome,[4],inactive
same,outcome,[5],inactive
CCCCCCCCCCCCCCO,outcome,[2],inactive
same,outcome,[3],inactive
same,outcome,[4],inactive
same,outcome,[5],inactive
O=C1CN(N=Cc2ccc([N+](=O)[O-])o2)C(=O)N1,outcome,[2],inactive
same,outcome,[3],inactive
same,outcome,[4],inactive
same,outcome,[5],inactive
CCCCOC(=O)c1ccccc1,outcome,[1],inactive
same,outcome,[3],inactive
same,outcome,[4],inactive
same,outcome,[5],inactive
c1ccc2cc3ccccc3cc2c1,outcome,[1],inactive
same,outcome,[7],inactive
same,outcome,[3],inactive
same,outcome,[4],inactive
same,AC50,[8],10.4 µM (active)
same,outcome,[9],inactive
same,AC50,[6],10.6 µM (active)
COS(C)(=O)=O,outcome,[1],inactive
same,outcome,[2],inactive
same,outcome,[3],inactive
same,outcome,[4],inactive
same,outcome,[5],inactive
same,AC50,[6],49.7 µM (active)
CCCCCCOC(=O)CC(CC(=O)OCCCCCC)(OC(=O)CCC)C(=O)OCCCCCC,outcome,[1],inactive
same,outcome,[2],inactive
same,outcome,[4],inactive
OC(Cn1cncn1)(Cn1cncn1)c1ccc(F)cc1F,outcome,[1],inactive
same,outcome,[2],inactive
same,outcome,[3],inactive
same,outcome,[5],inactive
C[C@@H](Oc1ccc(CNC(=O)c2cccnc2Oc2ccc3c(c2)OCO3)c(F)c1)C(=O)O,outcome,[1],inactive
same,outcome,[3],inactive
same,outcome,[4],inactive
same,AC50,[6],22.2 µM (active)
CCc1cccc(CC)c1N,outcome,[1],inactive
same,outcome,[2],inactive
same,outcome,[3],inactive
same,outcome,[5],inactive
Cc1nccn1-c1ccc(Sc2cccc(C3(C(N)=O)CCOCC3)c2)cc1,outcome,[1],inactive
same,outcome,[2],inactive
same,outcome,[4],inactive
same,outcome,[5],inactive
Cc1cccc(O)c1C,AC50,[6],17.3 µM (active)
CCCc1ccccc1,outcome,[1],inactive
same,outcome,[2],inactive
same,outcome,[3],inactive
same,outcome,[5],inactive
Cc1nc(-c2ccccn2)ncc1C(=O)Nn1cc(C)c2cc(F)ccc21,outcome,[1],inactive
same,outcome,[2],inactive
same,outcome,[3],inactive
same,outcome,[5],inactive
Cn1cc[nH]c1=S,outcome,[1],inactive
same,outcome,[2],inactive
same,outcome,[3],inactive
same,outcome,[5],inactive
same,AC50,[6],0.0542 µM (active)
C=CCc1cc(S(=O)(=O)c2ccc(O)c(CC=C)c2)ccc1O,outcome,[1],inactive
same,outcome,[2],inactive
same,outcome,[3],inactive
same,outcome,[4],inactive
same,AC50,[6],14.6 µM (active)
COCc1nnc(-c2ccc[n+]([O-])c2)n1-c1c(Cl)c(Cl)cc2[nH]c(=O)c(=O)[nH]c12,outcome,[1],inactive
same,outcome,[2],inactive
same,outcome,[4],inactive
same,outcome,[5],inactive
CCCCCCCCCC,outcome,[1],inactive
same,outcome,[2],inactive
same,outcome,[3],inactive
same,outcome,[5],inactive
O=S(=O)(O)c1ccc(N=Nc2c(O)ccc3cc(S(=O)(=O)O)ccc23)cc1,outcome,[1],inactive
same,outcome,[2],inactive
same,outcome,[3],inactive
same,outcome,[5],inactive
C=CN1CCCC1=O,outcome,[1],inactive
same,outcome,[3],inactive
same,outcome,[4],inactive
CCCCCCCC/C=C\CCCCCCCC(=O)OC[C@@H](O)[C@H]1OC[C@H](O)[C@H]1O,outcome,[1],inactive
same,outcome,[2],inactive
same,outcome,[3],inactive
same,outcome,[5],inactive
CC(C)CC(C)O (stereo not given),outcome,[1],inactive
same,outcome,[3],inactive
same,outcome,[5],inactive
CCCCCCCC1CCC(=O)O1 (stereo not given),outcome,[1],inactive
same,outcome,[2],inactive
same,outcome,[4],inactive
same,outcome,[5],inactive
CCCCN1C(=O)[C@@H]([C@H](O)C2CCCCC2)NC(=O)C12CCN(Cc1ccc(Oc3ccc(C(=O)O)cc3)cc1)CC2,outcome,[1],inactive
same,outcome,[2],inactive
same,outcome,[4],inactive
same,outcome,[5],inactive
CC[C@H](C)C(=O)O[C@H]1C[C@H](O)C=C2C=C[C@H](C)[C@H](CC[C@@H](O)C[C@@H](O)CC(=O)O)[C@H]21,outcome,[2],inactive
same,outcome,[3],inactive
same,outcome,[4],inactive
same,outcome,[5],inactive
CCCCCCCCCCCCCCCCOS(=O)(=O)O,outcome,[1],inactive
same,outcome,[2],inactive
same,outcome,[3],inactive
same,outcome,[4],inactive
same,outcome,[5],inactive
same,outcome,[6],inactive
CCn1nc(C)c2c1C(=O)NCC(c1ccc(O)cc1)=N2,outcome,[1],inactive
same,outcome,[2],inactive
same,outcome,[3],inactive
same,outcome,[4],inactive
same,outcome,[5],inactive
same,AC50,[6],11.9 µM (active)
O=S1(=O)CCCO1,outcome,[1],inactive
same,outcome,[2],inactive
same,outcome,[3],inactive
same,outcome,[4],inactive
same,outcome,[6],inactive
CCOc1ccc2[nH]cc(C(=O)NCc3ccccc3)c(=O)c2n1,outcome,[1],inactive
same,outcome,[2],inactive
same,outcome,[4],inactive
same,outcome,[5],inactive
